Assay results published in the supplement of paper PMC11732987, “Enantioselective OTUD7B fragment discovery through chemoproteomics screening and high-throughput optimisation” (Communications Chemistry, 2025).
Values without a mark were called inactive.

Compound: ClCC(=O)N1CCCC1=O
Assay: log2 ratio of Biotin-Ahx-Ub-VS probe labelling (fragment/DMSO); higher = less target engagement (more negative = stronger competition), active = hit call of the paper (q ≤ 0.05, log2 ratio ≤ -1)
Conditions: compound concentration: 200 uM; treatment time: 3 h
Method: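 Competitive ABPP in HEK293T cell lysate. Lysates were treated with each chloroacetamide fragment at 200 µM for 3 h, then with Biotin-Ahx-Ub-VS (0.5 µM, 1 h), NeutrAvidin-enriched and analysed by diaPASEF LC-MS/MS. Protein LFQ was median-normalised; average log2 ratio is fragment/DMSO from an unpaired t-test (n=3 treated, n=44 DMSO). Hits: q ≤ 0.05, log2 ratio ≤ -1, unique peptides ≥ 2.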

Chain of UniProt Q9H9J4 (Q9H9J4 whole entry): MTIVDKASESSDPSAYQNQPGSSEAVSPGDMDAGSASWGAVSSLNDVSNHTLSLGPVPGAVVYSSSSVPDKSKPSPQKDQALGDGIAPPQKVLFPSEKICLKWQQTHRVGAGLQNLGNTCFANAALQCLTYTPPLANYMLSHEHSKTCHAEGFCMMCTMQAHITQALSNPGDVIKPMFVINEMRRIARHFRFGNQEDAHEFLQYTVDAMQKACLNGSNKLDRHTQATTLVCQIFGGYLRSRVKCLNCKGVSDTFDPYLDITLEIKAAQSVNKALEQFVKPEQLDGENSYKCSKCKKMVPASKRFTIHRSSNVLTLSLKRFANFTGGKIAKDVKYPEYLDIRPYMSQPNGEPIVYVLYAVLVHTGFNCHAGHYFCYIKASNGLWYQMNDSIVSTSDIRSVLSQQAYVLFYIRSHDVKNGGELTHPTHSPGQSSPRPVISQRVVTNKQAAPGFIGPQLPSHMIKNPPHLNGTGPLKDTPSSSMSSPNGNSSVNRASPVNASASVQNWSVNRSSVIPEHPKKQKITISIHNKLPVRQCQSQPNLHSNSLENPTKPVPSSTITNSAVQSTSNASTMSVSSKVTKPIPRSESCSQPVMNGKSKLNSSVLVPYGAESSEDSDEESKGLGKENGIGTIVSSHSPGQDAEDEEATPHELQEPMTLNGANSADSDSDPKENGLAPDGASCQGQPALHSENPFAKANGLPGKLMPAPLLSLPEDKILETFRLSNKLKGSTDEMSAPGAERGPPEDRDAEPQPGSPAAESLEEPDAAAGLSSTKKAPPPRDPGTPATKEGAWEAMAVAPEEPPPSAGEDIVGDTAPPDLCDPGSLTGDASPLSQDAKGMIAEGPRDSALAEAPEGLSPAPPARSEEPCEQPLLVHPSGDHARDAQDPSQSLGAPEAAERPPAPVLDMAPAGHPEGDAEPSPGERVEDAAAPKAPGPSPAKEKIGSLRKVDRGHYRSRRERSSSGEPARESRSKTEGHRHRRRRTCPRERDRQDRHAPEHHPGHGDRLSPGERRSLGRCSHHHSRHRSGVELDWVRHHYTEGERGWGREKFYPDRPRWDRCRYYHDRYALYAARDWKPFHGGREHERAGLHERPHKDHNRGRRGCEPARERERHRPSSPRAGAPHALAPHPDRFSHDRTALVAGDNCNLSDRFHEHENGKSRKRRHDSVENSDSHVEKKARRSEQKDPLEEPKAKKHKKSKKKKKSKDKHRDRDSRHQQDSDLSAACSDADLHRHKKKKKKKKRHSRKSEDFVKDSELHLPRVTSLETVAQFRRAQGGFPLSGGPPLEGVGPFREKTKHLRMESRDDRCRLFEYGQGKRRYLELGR
Chain of UniProt Q96K76 (Q96K76 whole entry): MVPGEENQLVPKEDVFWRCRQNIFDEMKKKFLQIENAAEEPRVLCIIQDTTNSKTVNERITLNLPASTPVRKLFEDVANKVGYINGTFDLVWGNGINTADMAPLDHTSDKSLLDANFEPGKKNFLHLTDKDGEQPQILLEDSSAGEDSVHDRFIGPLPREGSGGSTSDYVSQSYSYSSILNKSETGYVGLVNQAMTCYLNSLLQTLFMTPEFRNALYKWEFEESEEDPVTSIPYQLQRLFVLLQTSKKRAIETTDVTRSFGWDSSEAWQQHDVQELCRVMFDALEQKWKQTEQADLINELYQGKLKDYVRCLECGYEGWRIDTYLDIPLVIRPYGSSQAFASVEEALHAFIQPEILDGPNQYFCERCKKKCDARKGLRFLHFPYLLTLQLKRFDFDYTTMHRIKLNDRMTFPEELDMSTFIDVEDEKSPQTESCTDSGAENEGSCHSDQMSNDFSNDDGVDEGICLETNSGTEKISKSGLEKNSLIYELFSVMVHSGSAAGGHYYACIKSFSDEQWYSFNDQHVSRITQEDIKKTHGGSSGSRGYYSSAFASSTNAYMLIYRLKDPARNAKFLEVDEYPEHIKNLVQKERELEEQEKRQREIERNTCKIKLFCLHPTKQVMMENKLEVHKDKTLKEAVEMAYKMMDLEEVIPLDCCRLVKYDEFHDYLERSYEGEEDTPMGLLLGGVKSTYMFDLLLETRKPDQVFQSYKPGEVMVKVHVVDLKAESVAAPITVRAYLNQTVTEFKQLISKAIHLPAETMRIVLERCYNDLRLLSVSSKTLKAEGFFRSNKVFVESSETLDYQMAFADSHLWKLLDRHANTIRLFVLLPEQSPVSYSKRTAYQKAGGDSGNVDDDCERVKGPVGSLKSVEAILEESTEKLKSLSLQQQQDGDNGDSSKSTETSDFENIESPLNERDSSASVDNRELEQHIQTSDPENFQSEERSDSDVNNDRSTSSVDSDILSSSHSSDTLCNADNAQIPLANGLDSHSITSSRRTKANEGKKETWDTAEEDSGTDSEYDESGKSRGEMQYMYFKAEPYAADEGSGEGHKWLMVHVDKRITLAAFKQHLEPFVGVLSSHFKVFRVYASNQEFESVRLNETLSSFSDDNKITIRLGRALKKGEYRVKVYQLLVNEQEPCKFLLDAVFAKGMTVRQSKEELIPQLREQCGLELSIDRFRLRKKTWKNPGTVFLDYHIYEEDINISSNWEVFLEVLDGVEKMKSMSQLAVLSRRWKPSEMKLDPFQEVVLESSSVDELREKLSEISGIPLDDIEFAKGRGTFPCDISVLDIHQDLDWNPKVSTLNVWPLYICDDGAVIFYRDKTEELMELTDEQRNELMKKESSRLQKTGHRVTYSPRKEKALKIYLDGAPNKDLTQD
Chain of UniProt Q6GQQ9 (Q6GQQ9 whole entry): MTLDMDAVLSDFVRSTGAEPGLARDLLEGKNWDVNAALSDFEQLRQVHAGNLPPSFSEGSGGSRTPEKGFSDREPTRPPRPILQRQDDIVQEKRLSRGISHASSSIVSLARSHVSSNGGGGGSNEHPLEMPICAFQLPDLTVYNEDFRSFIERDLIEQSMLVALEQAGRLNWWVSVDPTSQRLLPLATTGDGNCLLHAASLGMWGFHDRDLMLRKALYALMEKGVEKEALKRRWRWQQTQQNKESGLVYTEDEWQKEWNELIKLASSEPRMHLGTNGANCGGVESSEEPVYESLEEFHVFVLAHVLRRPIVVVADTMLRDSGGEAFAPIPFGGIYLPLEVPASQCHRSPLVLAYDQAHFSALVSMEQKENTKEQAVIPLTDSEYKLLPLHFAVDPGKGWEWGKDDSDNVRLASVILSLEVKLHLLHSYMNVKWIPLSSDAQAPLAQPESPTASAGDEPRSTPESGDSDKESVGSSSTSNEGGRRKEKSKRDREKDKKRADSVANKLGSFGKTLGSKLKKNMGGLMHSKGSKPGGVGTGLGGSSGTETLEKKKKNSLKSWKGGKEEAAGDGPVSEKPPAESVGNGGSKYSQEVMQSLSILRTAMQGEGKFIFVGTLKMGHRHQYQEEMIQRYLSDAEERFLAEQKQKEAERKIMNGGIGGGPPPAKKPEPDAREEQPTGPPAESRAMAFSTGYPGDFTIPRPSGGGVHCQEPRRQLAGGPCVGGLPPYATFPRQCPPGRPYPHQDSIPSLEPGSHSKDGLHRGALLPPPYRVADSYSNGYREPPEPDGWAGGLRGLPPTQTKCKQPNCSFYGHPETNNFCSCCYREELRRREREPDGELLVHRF
Chain of UniProt Q14694 (Q14694 whole entry): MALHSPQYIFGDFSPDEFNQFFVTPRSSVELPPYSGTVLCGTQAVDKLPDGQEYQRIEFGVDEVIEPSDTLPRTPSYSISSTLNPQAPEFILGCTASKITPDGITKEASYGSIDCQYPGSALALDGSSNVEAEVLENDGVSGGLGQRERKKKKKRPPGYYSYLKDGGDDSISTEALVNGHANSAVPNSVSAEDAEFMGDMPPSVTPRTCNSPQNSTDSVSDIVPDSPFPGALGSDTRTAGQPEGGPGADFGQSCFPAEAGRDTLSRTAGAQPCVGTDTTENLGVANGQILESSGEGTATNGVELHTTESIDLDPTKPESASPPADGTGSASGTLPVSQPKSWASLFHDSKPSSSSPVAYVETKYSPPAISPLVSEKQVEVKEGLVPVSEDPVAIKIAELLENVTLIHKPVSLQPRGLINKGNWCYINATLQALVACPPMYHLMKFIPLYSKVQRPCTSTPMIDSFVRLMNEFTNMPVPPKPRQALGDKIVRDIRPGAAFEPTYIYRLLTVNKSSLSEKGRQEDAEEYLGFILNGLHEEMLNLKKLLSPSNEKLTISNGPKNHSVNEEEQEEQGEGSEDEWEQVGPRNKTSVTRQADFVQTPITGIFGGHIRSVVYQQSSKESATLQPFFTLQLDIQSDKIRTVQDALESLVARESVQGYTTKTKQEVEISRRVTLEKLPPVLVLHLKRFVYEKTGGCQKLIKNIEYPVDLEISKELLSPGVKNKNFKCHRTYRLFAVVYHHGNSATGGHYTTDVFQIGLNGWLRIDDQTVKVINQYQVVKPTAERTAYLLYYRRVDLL
Chain of UniProt Q92560 (Q92560 whole entry): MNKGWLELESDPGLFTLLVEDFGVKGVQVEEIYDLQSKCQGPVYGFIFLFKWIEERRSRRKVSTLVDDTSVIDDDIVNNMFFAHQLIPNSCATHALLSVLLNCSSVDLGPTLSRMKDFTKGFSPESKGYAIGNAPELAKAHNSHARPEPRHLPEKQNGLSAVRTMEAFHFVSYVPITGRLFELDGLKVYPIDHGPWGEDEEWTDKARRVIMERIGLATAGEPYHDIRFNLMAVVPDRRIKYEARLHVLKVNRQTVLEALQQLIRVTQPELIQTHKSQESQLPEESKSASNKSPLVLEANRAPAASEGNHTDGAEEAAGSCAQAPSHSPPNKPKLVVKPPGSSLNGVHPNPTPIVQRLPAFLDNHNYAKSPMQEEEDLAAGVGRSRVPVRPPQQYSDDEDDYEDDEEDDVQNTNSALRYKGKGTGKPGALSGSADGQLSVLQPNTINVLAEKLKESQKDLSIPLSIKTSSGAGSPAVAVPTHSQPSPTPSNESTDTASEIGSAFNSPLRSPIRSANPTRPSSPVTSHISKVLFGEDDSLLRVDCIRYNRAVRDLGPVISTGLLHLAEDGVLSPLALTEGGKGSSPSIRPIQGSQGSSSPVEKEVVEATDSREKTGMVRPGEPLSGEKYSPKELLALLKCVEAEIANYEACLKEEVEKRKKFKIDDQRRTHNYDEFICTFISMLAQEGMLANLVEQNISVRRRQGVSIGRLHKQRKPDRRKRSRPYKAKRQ

| Target | log2 ratio of Biotin-Ahx-Ub-VS probe labelling |
| --- | --- |
| UCHL1 (UniProt P09936) | -0.746 |
| ALG13 (UniProt Q9NP73) | 0.188 |
| PRPF8 (UniProt Q6P2Q9) | 0.106 |
| UniProt Q5T2D3 | -0.924 |
| UniProt Q9UGI0 | -0.149 |
| PSMD7 (UniProt P51665) | -0.274 |
| USP15 (UniProt Q9Y4E8) | -0.378 |
| USP8 (UniProt P40818) | -0.417 |
| USP5 (UniProt P45974) | -0.246 |
| EIF3F (UniProt O00303) | -0.166 |
| UniProt P51784 | -0.126 |
| UniProt Q9P2H5 | -0.151 |
| UniProt Q8TE49 | -0.249 |
| VCPIP1 (UniProt Q96JH7) | -0.53 |
| USP28 (UniProt Q96RU2) | -0.413 |
| EIF3H (UniProt O15372) | 0.0752 |
| USP46 (UniProt P62068) | -0.141 |
| USP16 (UniProt Q9Y5T5) | -0.298 |
| USP10 (UniProt Q14694) | -0.0833 |
| UniProt O00487 | 0.00332 |

| Target | log2 ratio of Biotin-Ahx-Ub-VS probe labelling |
| --- | --- |
| USP9X (UniProt Q93008) | -0.16 |
| OTUB1 (UniProt Q96FW1) | -0.0612 |
| USP7 (UniProt Q93009) | -0.135 |
| USP14 (UniProt P54578) | -0.184 |
| OTUD6B (UniProt Q8N6M0) | -0.48 |
| USP34 (UniProt Q70CQ2) | -0.582 |
| OTUD7B (UniProt Q6GQQ9) | -0.251 |
| USP47 (UniProt Q96K76) | -0.175 |
| COPS5 (UniProt Q92905) | 0.159 |
| USP42 (UniProt Q9H9J4) | -0.218 |
| USP36 (UniProt Q9P275) | -0.0906 |
| YOD1 (UniProt Q5VVQ6) | -0.311 |
| UCHL3 (UniProt P15374) | 0.027 |
| USP54 (UniProt Q70EL1) | -0.396 |
| UCHL5 (UniProt Q9Y5K5) | -0.166 |
| USP19 (UniProt O94966) | -0.376 |
| UniProt O00507 | -0.733 |
| USP24 (UniProt Q9UPU5) | -0.396 |
| BAP1 (UniProt Q92560) | -0.142 |
| OTUD4 (UniProt Q01804) | -0.294 |
